We go through 87 compounds from PubChem BioAssay AID588492 (Sanford-Burnham Center for Chemical Genomics, 2011).

About 2,300 (0.64%) of roughly 360,000 compounds were called active.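 Rule for the calls: active = compounds giving at least 50% protection of heart cells from peroxide-induced death in the single-dose screen, raw or plate-pattern-corrected value; inactive = the rest.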 Only a selection was taken, and actives are over-represented in it overall.

A short description of the assay: H9c2 cardiomyocyte survival under peroxide injury – uHTS, H9c2 cells, ATPLite luminescence, primary screen (AID 588492).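 Note: 0% = DMSO wells with peroxide and 100% = DMSO wells without peroxide.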 As to conditions: H9c2 cardiomyocytes, 2 h, at 20 µM, hits give high values. (In general: ATP-based viability assays read luminescence as a measure of living cells.)
With `CCN(CC(=O)Nc1ccc2c(c1)OCO2)S(=O)(=O)c1ccccc1`, the protection from H2O2 cell death was -7.6% (inactive).

As to `CCOc1cc(N2CCOCC2)c(OCC)cc1NC(=O)COc1cccc2cccnc12`, the protection from H2O2 cell death is 50.1% (active). The result for `CCNC(=O)C1(C)CCCN1C(=O)c1ccc(N(C)C)cc1` (configuration not stated) reads 0.7% (inactive); that for `Cc1cc(C)c(CN2CCN(C(=O)Cn3ccc(NC(=O)OCc4ccccc4)nc3=O)CC2)c(C)c1`, -25% (inactive); that for `O=C(NCCN1C(=O)S/C(=C\c2cccnc2)C1=O)c1ccc(S(=O)(=O)N2CCCC2)cc1`, 0.9% (inactive). As to `CCOc1cc(NS(=O)(=O)c2ccc(OC)cc2)c(OCC)cc1NC(C)=O`, the protection from H2O2 cell death is -4% (inactive). Regarding `CCc1cc(=O)oc2cc(OCC(=O)N3CCCc4ccccc43)ccc12`, the protection from H2O2 cell death was 22.6% (inactive). The figure for `COc1cc(/C=N/NC(=O)c2ccccc2)ccc1OS(=O)(=O)c1ccccc1` is 81.8% (active); for `Cc1ccc([N+](=O)[O-])c(OCCCNCC(C)O)c1` (configuration not stated) it is 0.6% (inactive); for `O=C(c1ccc(N2CCOCC2)c([N+](=O)[O-])c1)N1CCN(S(=O)(=O)c2cccs2)CC1` it is -4.8% (inactive). On to `CCN(CC)CCCNC(=O)c1c(O)c2cc(F)cc3c2n(c1=O)C(C)CC3` (configuration not stated), for which the protection from H2O2 cell death was 22.2% (inactive). The result for `COc1ccc(CNC(=O)C(c2ccc(O)cc2)N(Cc2ccco2)C(=O)c2snc(C(N)=O)c2N)cc1` (configuration not stated) reads 49% (inactive); that for `COc1ccc2[nH]c(=O)c(CN(CC3CCCO3)C(=O)Nc3ccccc3)cc2c1` (configuration not stated), 11.7% (inactive). The figure for `Cc1nc(C)c(-c2nnc(-c3cccc(S(=O)(=O)N(C)C)c3)o2)cc1C(=O)NN` is -1.4% (inactive). The figure for `O=C(COc1ccccc1O)NC1CCCC1` is -0.6% (inactive); for `CC(C)C1N=C2c3ccccc3N=C(SCC(=O)c3ccc(O)c(O)c3)N2C1=O` (configuration not stated) it is 96.8% (active). As for `Cn1c(SCC(=O)N/N=C/c2ccc(O)c(O)c2)nc2ccccc21`, the protection from H2O2 cell death was 70.9% (active).

With `CC(=O)NC(c1cccc(F)c1)c1nc(-c2cccc(F)c2)cs1` (configuration not stated), the protection from H2O2 cell death was -2.7% (inactive). In the case of `CCOc1ccc(NC(=O)[C@H](C)NC(=O)C2CC(=O)N(c3ccc(OC)cc3)C2)cc1` (some centres not stated), the protection from H2O2 cell death is -1.8% (inactive). Take `O=C(CSc1c2c(nc3ccc(Cl)cc13)CCCC2)NCc1ccco1`: the protection from H2O2 cell death is 5.3% (inactive). The result for `CN1CCNC(=O)C1CC(=O)N1CC=C(c2ccc(F)cc2)CC1` (configuration not stated) reads -0.1% (inactive); that for `Cc1ccc2cc(/C=N/NC(=O)[C@@H]3CCCN3)c(Cl)nc2c1`, 14% (inactive); that for `COc1cccc(-c2nnc(NC(=O)c3ccc(S(=O)(=O)N(CC(C)C)CC(C)C)cc3)o2)c1`, 56.4% (active). The figure for `C[C@H]1Cn2cnc(C(=O)N[C@H](C)c3ccccc3)c2C(=O)N1` is 7.3% (inactive).

With `O=C(OCC(=O)N1CCN(c2ccccc2)CC1)c1ccc([N+](=O)[O-])s1`, the protection from H2O2 cell death is -0.2% (inactive).

Regarding `Cc1ccccc1N(C(=O)CNC(=O)c1cccs1)C(C(=O)NC1CCCC1)c1ccncc1` (configuration not stated), the protection from H2O2 cell death was 1.9% (inactive). The figure for `COc1cccc(CNC(=O)C2CC(=O)N(C3CCCCCCC3)C2)c1` (configuration not stated) is -0.1% (inactive); for `COC(=O)c1ccc2nc(-c3ccc(Cl)cc3)c(Cc3cccc(F)c3)n2c1` it is -2.7% (inactive). The result for `CCC(CC)C(=O)Nc1c2c(nn1-c1ccc(C)cc1)CS(=O)(=O)C2` reads -4.5% (inactive). The figure for `Cn1c(C(=O)NCCN2CCc3ccccc3C2)cc2c(=O)[nH]c3ccccc3c21` is 19.2% (inactive); for `COc1ccc(Cl)cc1S(=O)(=O)N1CCN(CC(=O)C(C)(C)C)CC1` it is -8.8% (inactive); for `COc1ccc(S(=O)(=O)N2CCN(c3cnccn3)CC2)cc1` it is -1.4% (inactive). Turning to `CCOc1cc(-c2cc(-c3ccc(NC(C)=O)cc3)nc(N)c2C#N)ccc1O`, the protection from H2O2 cell death is 65.8% (active). The result for `CC(C)(C)OC(=O)C[C@@H]1C/C=C\C[C@@H](CC(=O)N(CCO)Cc2ccccc2)C(=O)N[C@H](Cc2ccccc2)COC1=O` reads 14.2% (inactive); that for `COc1ccc(OC)c(CN2C(=O)CCC2(C)C(=O)NC2CCCCCC2)c1` (configuration not stated), 1.4% (inactive); that for `CCCCn1nc(C(=O)OCC(=O)Nc2sccc2C(N)=O)c2ccccc2c1=O`, 29.8% (inactive).

As to `Cc1ccc(OCCNC(=O)CCNS(=O)(=O)c2ccc(Br)cc2)cc1`, the protection from H2O2 cell death is -2.6% (inactive). The figure for `Cc1ccc(/C=N/NC(=O)C2=NNC(c3ccccc3)(c3ccccc3)C2)c(O)c1` is 60.3% (active); for `O=S(=O)(Nc1ccc2ccccc2c1)N1CCCCC1` it is -4% (inactive). The result for `CC(C)=CCc1c(O)c(CC=C(C)C)c2occ(-c3ccc(O)cc3)c(=O)c2c1O` reads -14.3% (inactive); that for `O=C(CSC1=Nc2ccccc2C2=NC(c3ccccc3)C(=O)N12)NCC1CCCO1` (configuration not stated), 29.7% (inactive).

Regarding `CCOC(=O)c1cnc(-n2nc(C)cc2C)nc1NNc1cc(C)nc(-c2ccccc2)n1`, the protection from H2O2 cell death is 78.5% (active). Take `NC(=O)c1ccsc1NC(=O)COC(=O)Cc1n[nH]c(=O)c2ccccc12`: the protection from H2O2 cell death was 78.3% (active).

As for `O=C(CCN1C(=O)C2C3C=CC(C3)C2C1=O)Nc1ccccc1F` (configuration not stated), the protection from H2O2 cell death is -1.8% (inactive).

For the compound `O=C(Nc1ccc(Cl)cc1)c1cccc(OC(=S)N2CCOCC2)c1`, the protection from H2O2 cell death is -15.8% (inactive). As for `N#CC1(NC(=O)COC(=O)Cc2n[nH]c(=O)c3ccccc23)CCCCC1`, the protection from H2O2 cell death was 30.9% (inactive). The result for `Cc1cc(O)ccc1NC1=CC(=O)CC(C)(C)C1` reads -13.4% (inactive); that for `CCc1cccc(CC)c1N1C(=O)CC(Sc2ccccc2N)C1=O` (configuration not stated), -0.9% (inactive); that for `CCC(=O)Oc1cccc(C(=O)Nc2ccc(-c3nnc(-c4ccco4)o3)cc2)c1`, 77.3% (active). The figure for `O=C1N[C@@H](c2ccccc2)COC(=O)[C@H](Cc2ccc(F)cc2)C/C=C\C[C@@H]1CC(=O)N(CCO)Cc1ccccc1` is 8.2% (inactive). The figure for `CCOC(=O)N1CCN(C(=O)CN(C2CCCCC2)S(C)(=O)=O)CC1` is -2.2% (inactive); for `COc1ccc(N2CCN(Cc3ccc(Br)s3)CC2)cc1` it is -6.8% (inactive); for `O=C(COc1cccc2c1CCNC2=O)NC1CCCCC1` it is 56.1% (active).

As to `CCOC(=O)N1CCN(C(=O)C2CCN(c3ncnc4c3sc3cccc(F)c34)CC2)CC1`, the protection from H2O2 cell death was -28.4% (inactive).

On to `C/C(=N/Nc1nc(-c2ccccc2)c(CC(=O)O)s1)c1ccccc1`, for which the protection from H2O2 cell death is -8.5% (inactive). The figure for `O=C(NCC(=O)N(CC1CCCO1)C(C(=O)NC1CCCCC1)c1ccccc1)c1ccco1` (configuration not stated) is 2.8% (inactive). The figure for `CC(C)(C)C(=O)Nc1cccc(-c2ccc[nH]2)n1` is 5.3% (inactive); for `CNc1nnc(-c2ccco2)s1` it is 3.7% (inactive). The figure for `O=C(COc1ccccc1F)Nc1nc(-c2ccccn2)cs1` is 60% (active); for `CC(C)c1nnc(NC(=O)CCC(=O)N2CCN(c3cccc(Cl)c3)CC2)s1` it is -2.1% (inactive); for `O=C(NCCN1C(=O)C2C3C=CC(C3)C2C1=O)Nc1ccccn1` (configuration not stated) it is -2.9% (inactive). As to `COc1ccc(C(=O)COC(=O)c2ccc([N+](=O)[O-])s2)cc1OC`, the protection from H2O2 cell death is 61.6% (active).

Consider `CCOC(=O)c1ccc(NC(=O)c2nc[nH]c2C(=O)NCc2ccccc2)cc1`, for which the protection from H2O2 cell death was 21.8% (inactive).

For the compound `CCNC(=O)C1(C)CCCN(Cc2noc(-c3ccccc3OC)n2)C1` (configuration not stated), the protection from H2O2 cell death was -1.9% (inactive). The figure for `CCOc1cc(N2CCOCC2)c(OCC)cc1NC(=O)C1=NN(c2cccc(C)c2)C(=O)CC1` is 15.6% (inactive). On to `CCO[C@H]1OC(C(=O)N2CCOCC2)=C[C@@H](c2ccc3c(c2)OCO3)[C@@H]1CCCO`, for which the protection from H2O2 cell death is 2.8% (inactive). The figure for `O=C(COC(=O)Cn1cnc2ccccc21)Nc1cccc2c1C(=O)c1ccccc1C2=O` is 59.5% (active); for `C[C@@H]1CN([C@H](C)CO)S(=O)(=O)c2ccc(C#C[C@@H](C)O)cc2O[C@@H]1CN(C)Cc1ccc(-c2ccccc2)cc1` it is -5.2% (inactive).

In the case of `CC(C)(C)OC(=O)C[C@@H]1C/C=C\C[C@@H](CC(=O)N[C@H](CO)Cc2ccccc2)C(=O)NC[C@@H](c2ccccc2)OC1=O`, the protection from H2O2 cell death is 51.6% (active).

On to `CCn1cc(C(=O)N[C@@H](C)C(=O)NCCO)c(=O)c2cc3c(cc21)OCO3`, for which the protection from H2O2 cell death is 3% (inactive). The figure for `O=C(Nc1ccc(C(=O)O)cc1)/C(=C/c1ccc([N+](=O)[O-])cc1)NC(=O)c1ccccc1` is 4.6% (inactive). Take `O=C(CN1C(=O)NC2(CCCCCCC2)C1=O)NCc1ccc(F)cc1`: the protection from H2O2 cell death is -8.5% (inactive). The figure for `CC(C)(C)OC(=O)C[C@@H]1C/C=C\C[C@@H](CC(=O)N[C@H](CO)Cc2ccccc2)C(=O)NCCOC1=O` is 12.4% (inactive); for `Cc1cc(C)c2nc(N3CCC(C(=O)NCCN4CCOCC4)CC3)sc2c1` it is -1.3% (inactive); for `Cc1ccc(S(=O)(=O)N2CCCCC2)cc1NC(=O)c1cccnc1` it is 12% (inactive).

With `O=C1N[C@H](Cc2c[nH]c3ccccc23)COC(=O)[C@H](Cc2ccc(F)cc2)C/C=C\C[C@H]1CC(=O)N(CCO)Cc1ccccc1`, the protection from H2O2 cell death is 51.5% (active).

In the case of `Cc1ccc(S(=O)(=O)N(C)C)cc1NC(=O)CN1c2cccc3cccc(c23)S1(=O)=O`, the protection from H2O2 cell death is 3.5% (inactive). The figure for `COC(=O)CN(c1cccc(C(C)=O)c1)S(C)(=O)=O` is -1% (inactive). The result for `CCOC(=O)N1CCN(C(c2cccnc2)c2ccc3cccnc3c2O)CC1` (configuration not stated) reads 69.3% (active); that for `c1ccc(Cc2nn3c(Cn4cnc5ccccc54)nnc3s2)cc1`, -4.9% (inactive); that for `CC(C)CNC(=S)NNC(=O)c1ccccc1OC(F)F`, -3.4% (inactive). The figure for `Cc1ccc(S(=O)(=O)NCCC(=O)NNC(=O)C2COc3ccccc3O2)cc1` (configuration not stated) is -3.1% (inactive). Take `O=C(NCCc1ccccc1)/C(=C\c1ccc([N+](=O)[O-])cc1)NC(=O)c1ccccc1`: the protection from H2O2 cell death was 16.6% (inactive). The result for `CC(=O)Nc1ccc(-c2cn3cccnc3n2)cc1` reads -2% (inactive); that for `O=C(c1ccncc1)N1CCN(S(=O)(=O)c2cc(C(F)(F)F)cc(C(F)(F)F)c2)CC1`, -1.3% (inactive); that for `CC(=O)c1ccc(-c2cnc3c(NC=O)cc(-c4cccc(NS(C)(=O)=O)c4)cn23)cc1`, 64.4% (active).

As to `O=C(NCCc1ccc(Cl)cc1)c1cccc(N2CCCC2=O)c1`, the protection from H2O2 cell death is -1.2% (inactive).
